Bioassay records (PubChem)
Rows were chosen to be rich in hits. Some 3.5% of all compounds tested hit in one or more screens of this group.
FBW7 act = FBW7 E3 ligase activators, primary screen, biochemical, AlphaScreen, human; normalized activity (activation), % at 26.1 µM; F-box/WD repeat-containing protein 7 (Homo sapiens), Q969H0; 0.13% of 650,000 active; AlphaScreen FBW7–phospho-cyclin E peptide binding, activator screen; in the data active = normalized activity above about 1.9%;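 also: purified mutant Fbw7 with reduced substrate affinity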
GPR151 ag = activators of human GPR151, primary screen, cell-based, PathHunter beta-arrestin, luminescence; G-protein coupled receptor 151 (Homo sapiens), Q8TDV0; PathHunter beta-arrestin GPR151 cells; activation, % at 11.2 µM; 1% of 650,000 active; in the data active = activation above about 4.9%;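 also: 0% = median of compound wells and 100% = cells with positive control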
Target sequence (Q8TDV0 whole entry, looked up): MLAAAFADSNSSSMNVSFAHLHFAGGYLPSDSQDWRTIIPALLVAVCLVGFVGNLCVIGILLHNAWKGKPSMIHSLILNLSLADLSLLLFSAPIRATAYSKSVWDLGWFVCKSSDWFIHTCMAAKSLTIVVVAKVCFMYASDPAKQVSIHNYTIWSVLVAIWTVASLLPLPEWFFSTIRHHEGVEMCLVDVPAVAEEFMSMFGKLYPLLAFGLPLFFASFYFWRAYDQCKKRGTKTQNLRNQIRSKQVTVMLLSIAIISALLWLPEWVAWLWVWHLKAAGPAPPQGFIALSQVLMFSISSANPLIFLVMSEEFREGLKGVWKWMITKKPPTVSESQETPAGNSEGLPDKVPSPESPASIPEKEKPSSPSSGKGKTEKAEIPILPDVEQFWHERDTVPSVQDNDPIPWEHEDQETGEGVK
TEAD-YAP block = TEAD-YAP interaction inhibition, primary screen, TEAD-YAP interaction inhibitor project, luminescence, HEK-TIYL cells | inhibition, % at 9.12 µM | 1.4% of 640,000 active | TEAD-Gal4/YAP UAS-luciferase luminescence; in the data active = inhibition above about 32%;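 also: 0% = median of test compound wells and 100% = reference inhibitor wells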
MITF primary = MITF inhibitors, primary screen, biochemical, AlphaScreen, human | AlphaScreen MITF homodimerization, bead proximity signal | Microphthalmia-associated transcription factor (Homo sapiens), O75030 | inhibition, % at 2.6 µM | 0.91% of 650,000 active | AID 1259374, 2018; in the data active = inhibition above about 50%;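 also: 0% = vehicle wells with protein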
MITF confirm = MITF inhibitors, retest of hits, confirmation, biochemical, AlphaScreen, triplicate; shares compounds with MITF primary; AlphaScreen MITF homodimerization, biotin/His-MITF beads; inhibition, % at 2.6 µM; 16% of 4,700 active;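 active = inhibition above a cutoff derived from the DMSO control wells, cut at about 28% in these data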;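 also: 0% = MITF dimer wells with DMSO only; inhibitors lower the bead chemiluminescence by keeping MITF from dimerizing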
AS interf DR = AlphaScreen optical interference compounds, dose response, counter-screen, biochemical, HTS; 6% of 480 active; AID 1259373, 2018; IC50, µM; shares compounds with MITF primary; AlphaScreen optical interference counterscreen, cell-free; call rule not given here
AlphaScreen intf2 = AlphaScreen optical interference compounds, counter-screen for MITF inhibitor project, biochemical, triplicate. 7.6% of 4,700 active. inhibition, % at 2.6 µM. shares compounds with MITF primary. LysRS AlphaScreen counterscreen, signal interference;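 active = inhibition above a cutoff derived from the DMSO control wells, cut at about 30% in these data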
Numbers without * were called inactive; / = no result shown; ! = not confirmed by another sample.

SMILES	FBW7 act	GPR151 ag	TEAD-YAP block	MITF primary	MITF confirm	AlphaScreen intf2	others
COc1cc(C=C(C#N)C#N)cc(O)c1O	0	-1	1	8	/	/
CCN1CCN(Cc2ccc(OC)c(Br)c2)CC1	0	0	-9	-7	/	/
Cc1ccc(C)c(CN2CCN(C)CC2)c1	0	1	4	62*	2	4
O=C(COc1ccc(Br)cc1)N1CCN(Cc2ccncc2)CC1	0	1	2	100*	-4	-2
CC(=O)c1ccc(N2CCN(Cc3cc(F)ccc3F)CC2)cc1	0	-1	2	61*	0	3
CN(C)CC(O)c1ccc2cc[nH]c2c1 (stereo unspecified)	0	2	-5	0	/	/
CC(C)N1CCN(Cc2ccncc2)CC1	0	-1	-1	82*	3	12
CCC(C)N1CCN(Cc2ccccc2F)CC1 (stereo unspecified)	0	0	-1	75*	-2	0
O=C(c1ccncc1)N1CCN(C2CC3CCC2C3)CC1 (stereo unspecified)	0	2	-4	64*	1	14
C[N+]1(C)C2CCC1CC(OC(=O)C(CO)c1ccccc1)C2 (stereo unspecified)	0	0	-5	63*!	-1	-10
CN1/C(=C/C=C2C(=O)NC(=S)NC2=O)C(C)(C)c2ccccc21	1	0	-4	8	/	/
O=[N+]([O-])c1cccc(CN2CCN(Cc3ccc(F)cc3)CC2)c1	0	0	5	66*	-16	-5
COc1ccccc1CN1CCN(Cc2ccccc2Br)CC1	0	-2	-16	71*	2	6
N/C(=N/[N+](=O)[O-])N1CCN(C(=O)Nc2ccccc2)CC1	0	-1	6	19	/	/
Cn1cccc1CN1CCN(C(=O)COc2ccccc2)CC1	1	-1	-14	53*	6	17
COc1cccc(CN2CCN(Cc3ccccc3)CC2)c1O	0	-1	-9	-2	/	/
COc1ccc(CC2C(=O)N(C)C(=O)N(C)C2=O)cc1	0	0	3	1	/	/
O=C(Nc1ccc(Cl)cc1C(=O)c1ccccc1Cl)c1ccc([N+](=O)[O-])cc1	0	0	1	2	/	/
Cc1ccc(NC2=NCCS2)cc1F	0	3	-2	-2	/	/
CCc1ccc(NC(=O)CCc2nc(C3=CCN(C)CC3)no2)cc1	1	-2	6	65*	48*	19	AS interf DR=>6.5
Brc1cccc(CN2CCN(Cc3ccc4c(c3)OCO4)CC2)c1	0	1	3	64*	-3	7
CCc1ccc(CNCCc2c[nH]c3ccccc23)cc1	0	0	3	19	/	/
CC(C)N1CCN(Cc2cccc([N+](=O)[O-])c2)CC1	0	1	-20	67*	4	10
CCN1CCN(Cc2ccc(Cl)c(Cl)c2)CC1	0	1	1	-13	/	/
CC1CCCC(N2CCN(C(=O)COc3ccccc3)CC2)C1 (stereo unspecified)	0	0	3	25	/	/
SMILES	FBW7 act	GPR151 ag	TEAD-YAP block	MITF primary	MITF confirm	AlphaScreen intf2	others
Oc1ccc(CN2CCN(c3ccc(Cl)cc3)CC2)cc1	0	2	-3	11	/	/
O=C1NC(=S)NC(=O)C1=Cc1ccc(-c2ccc(C(=O)O)cc2)o1	0	-1	-1	63*	/	/
O=c1c2cc(I)ccc2nc(/C=C/c2ccc(O)cc2)n1-c1ccccc1	0	-1	5	-9	/	/
CCOc1cccc(OCC)c2c(C)[n+](C)c(C)c1-2	0	0	-34	73*	79*	3	AS interf DR=>5.1
O=[N+]([O-])c1cccc(CN2CCN(Cc3ccccc3)CC2)c1	0	-1	2	36	/	/
N=C1c2ccccc2CN1c1cccc(C(F)(F)F)c1	0	-2	4	1	/	/
CCC(CC)N1CCN(Cc2ccc(OC)c(OC)c2OC)CC1	0	-1	10	74*	1	4
O=C(O)CCn1cc(C=C2C(=O)NC(=S)NC2=O)c(-c2cccc(Cl)c2)n1	0	0	10	1	/	/
CCN(CC)S(=O)(=O)c1ccc(NC(=O)CCc2nc(C3=CCN(C)CC3)no2)cc1	0	-2	12	83*	94*	66*
O=C(Nc1ccc(Br)cc1C(=O)c1ccccc1Cl)c1ccc(S(=O)(=O)N2CCCCC2)cc1	0	1	-1	-12	/	/
CCOC(=O)N1CCC(NC(=O)CCc2nc(C3=CCN(C)CC3)no2)CC1	0	-1	7	53*	35*	15	AS interf DR=>6.5
CN1CCN(Cc2cccc3c2OCO3)CC1CCO (stereo unspecified)	0	-1	-1	8	/	/
COc1ccc(CN2CCN(CCO)CC2)cc1Br	0	-1	-2	77*	5	-2
CCOC(=O)C1=C(N)OC(C)=C(C(=O)OCCOC)C12C(=O)Nc1ccccc12 (stereo unspecified)	0	1	-6	14	/	/
CSc1ccc(CN2CCN(Cc3ccccc3)CC2)cc1	-1	1	5	54*	8	2
O=[N+]([O-])c1c(Br)ccc2c1no[n+]2[O-]	0	0	-10	90*	80*	5	AS interf DR=>9.1
Cc1ccccc1CN1CCN(c2ccc(F)cc2)CC1	0	1	-2	10	/	/
CC(C)N1CCN(Cc2ccccc2C(F)(F)F)CC1	0	0	6	61*	-7	-6
Nc1ncc(CN2CCCC(C(=O)c3cccc(Cl)c3)C2)cn1 (stereo unspecified)	0	0	-1	7	/	/
COc1ccc(OC)c(CN2CCN(C(=O)COc3ccc(Br)cc3)CC2)c1	0	3	-1	80*	-13	-2
CCC(C)N1CCN(Cc2ccc(F)cc2)CC1 (stereo unspecified)	0	-1	-1	59*	-4	2
